The structures appear in SMILES notation. Out of some 580,000 compounds screened, about 6,100 (1.1%) were called active. Inconclusive results (about 15%) are left out. The call rests on the fitted dose curve; in most records, active means well fitted inhibition curve with a large enough effect; inconclusive means small, poorly fitted or top-dose-only effect, or another doubt; inactive means no such curve, though single readings can be large or run the other way. What follows is part of a selection rich in actives, with near analogues and random picks from the rest. Entries that show only a call come without a potency.
Potency means the concentration at half of the fitted maximal effect.

Polyunsaturated fatty acid lipoxygenase ALOX12 (Homo sapiens), sequence (P18054 whole entry, looked up): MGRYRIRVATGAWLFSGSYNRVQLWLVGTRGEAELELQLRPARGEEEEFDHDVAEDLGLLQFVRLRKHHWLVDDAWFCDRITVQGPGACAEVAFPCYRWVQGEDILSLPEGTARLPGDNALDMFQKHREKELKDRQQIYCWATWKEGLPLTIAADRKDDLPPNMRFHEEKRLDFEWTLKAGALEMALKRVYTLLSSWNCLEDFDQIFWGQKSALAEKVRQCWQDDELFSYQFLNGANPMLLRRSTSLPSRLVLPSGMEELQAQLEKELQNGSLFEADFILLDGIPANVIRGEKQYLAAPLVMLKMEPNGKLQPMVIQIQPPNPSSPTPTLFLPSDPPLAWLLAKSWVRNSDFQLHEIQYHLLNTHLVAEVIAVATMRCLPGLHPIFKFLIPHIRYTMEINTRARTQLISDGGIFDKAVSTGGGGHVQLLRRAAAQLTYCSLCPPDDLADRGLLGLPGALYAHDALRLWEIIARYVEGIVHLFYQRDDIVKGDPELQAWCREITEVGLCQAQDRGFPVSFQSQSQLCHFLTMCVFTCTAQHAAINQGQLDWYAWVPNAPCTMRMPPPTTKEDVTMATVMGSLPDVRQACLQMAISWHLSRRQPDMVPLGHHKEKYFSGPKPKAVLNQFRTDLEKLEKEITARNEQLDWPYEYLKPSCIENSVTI

In this experiment the target is Polyunsaturated fatty acid lipoxygenase ALOX12 (Homo sapiens) (UniProt P18054). The experiment in a line: Primary qHTS assay for inhibitors of human arachidonate 12S-lipoxygenase (ALOX12): Round 2. To be noted: purified 12hLO, xylenol orange hydroperoxide absorbance; series mostly up to 108 µM. An excerpt:
Assay Provider: Theodore R. Holman Ph.D. University of California, Santa Cruz, California Human lipoxygenase 12hLO is a member of the closely related lipoxygenase family of enzymes which catalyze the site-specific oxidation of arachidonic acid to various hormone precursor molecules and as such is a candidate for drug development in a variety of disease areas, such as cancer and inflammation. Inhibition of 12hLO activity was screened by utilizing arachidonic acid as a substrate. The extent of hydroperoxide product formation was measured by a secondary chromogenic reaction in which xylenol orange (XO, Sigma-Aldrich, cat. number 39,818-7) reacts with the ferric ions produced from the reaction between the hydroperoxide and ferrous ions. The Fe (III)-XO complex is characterized with red-shifted absorbance at 560 nm. A purified preparation of human 12hLO was supplied by Dr. Holman laboratory, University of California, Santa Cruz.
PROTOCOL TABLE SEQUENCE No. (e.g., 1, 2, 3, etc.); […] (e.g., Cells, Incubation, Reagent, etc.); VALUE; DESCRIPTION 1; Enzyme; 3 uL; 150 nM 12hLO enzyme solution dispensed in 1536-well Greiner black, clear bottom plates. 2; Compound; 23 nL; compounds and controls were added. 3; Incubate; 15 min; room temperature. 4; Substrate; 1 uL; 40 uM arachidonic acid (final concentration). 5; Incubate; 30 min; room temperature. 6; Reagent; 4 uL; Fe-XO solution was added to each well. 7; Incubation; 30 min; room temperature 8; Detector; absorbance; Read 1 at 405 nm absorbance using ViewLux (Perkin-Elmer) CCD imager. 9; Detector; absorbance; Read 2 at 573 nm absorbance using ViewLux (Perkin-Elmer) CCD imager. NOTES (numbers refer to sequence above) 1; 150 nM 12hLO (final concentration) in buffer solution (25 mM Hepes, 0.01% Triton X-100, pH 7.0) was dispensed in columns 1, 2, 5-48. Column 1 is neutral (100% activity). Buffer only was dispensed in columns 3 and 4 as no enzyme negative controls. The plates were covered with metal lids with gas-exchange holes. 2; Compounds were pin transferred via a Kalypsys Pin Tool (Wako USA) in column 5-48. Control compound was transferred in column 2, titration of nordihydroguaiaretic acid (NDGA, Sigma-Aldrich, N5023) with top concentration of 20 mM in DMSO then 1:3 dilution in duplicate. Dilution factor of 23 nL into 4 uL final assay volume. 3; Covered assay plates were incubated for 15 min at room temperature. 4; Substrate was added to start the reaction; 40 uM arachidonic acid (Sigma-Aldrich, St. Louis, MO) was dispensed throughout the plate. 6; Chromogenic detection reagent solution (divalent iron/xylenol orange, Fe-XO) was added to each well: 200 uM xylenol orange, 300 uM ferrous ammonium sulfate prepared freshly in 50 mM sulfuric acid. 8, 9; Two absorbance readouts were obtained at 405 nm and at 573 nm using a ViewLux high-throughput CCD plate imager (Perkin-Elmer). The 573 to 405 (Read 2 / Read 1) absorbance ratio was used to compute reaction progress.
Regarding `CCOC(=O)c1c(C)n(Cc2ccccc2Cl)c2ccc(O)cc12`, the Potency is 20 µM (active).
On the same count and under the same terms, next, `c1ccc2sc(N3CCNCC3)nc2c1`: “inactive”; `O=C(Cc1ccccc1)N1[C@H]2CC[C@@H]1c1cnc(-c3ccc(F)cc3)nc1C2`: “inactive”.
On the same count and under the same terms, next, `OC(CNC1CCCCC1)c1ccccc1` (stereo not given): “inactive”; `COc1cc2c(cc1Oc1cccc(N(C)C)c1)NC(=O)C21CCN(c2cnccn2)CC1`: “inactive”; `C=CCN(CC=C)C(=O)Nc1ccc(OCC)cc1`: “inactive”.
With `CCC(=O)CC(c1ccc([N+](=O)[O-])cc1)c1c(O)c2ccccc2oc1=O` (stereo not given), the Potency entry is “inactive”.
As for `COc1ccc(N2C(=O)/C(=C/c3ccco3)C(=O)NC2=S)cc1`, the Potency was 8.91 µM (active).
Take `CCOCCc1c(O)[nH]c(=S)[nH]c1=O`: the Potency is 14.1 µM (active).
Same read-out and setting: next, `Cc1cc(N2CCNC[C@@H]2C)ccc1N1CC[C@H](O)C1`: 44.7 µM (active).
On to `Cc1ccc2c(n1)N(C)[C@H](CO)CCN(C1CCCC1)C2`, for which the Potency entry was “inactive”.
In the case of `COc1cc2c(cc1-c1ccncc1)NC(=O)C21CCN(C(C)=O)CC1`, the Potency result was “inactive”.
Take `COc1nc2c(cc1CNC(=O)C1C(C)(C)C1(C)C)C(=O)N(C1CCCC1)C2`: the Potency entry is “inactive”.
For `O=[S+]1([O-])NC2(CCN(CC3CCOCC3)C2)COc2ccncc21` (stereo not given), the activity change, negative = inhibition was 3.45% [at 6.33 µM] (inactive).
Turning to `c1ccc2sc(SNC3CCCCC3)nc2c1`, the Potency is 28.2 µM (active).
Regarding `C[S+](=O)([O-])N1CCC2(CC1)CC(c1cccnc1)=NO2`, the activity change, negative = inhibition was 5.92% [at 6.33 µM] (inactive).
Regarding `COc1ccc(CC(=O)N2CCN(CC(=O)NC(N)=O)CC2)cc1`, the Potency entry is “inactive”.
For the compound `CC(C)C(=O)N1CCC2(CC1)NCc1ccccc1-n1ccnc12`, the Potency result was “inactive”.
On the same count and under the same terms, next, `c1cncc(CNCCc2c[nH]c3ccccc23)c1`: “inactive”.
As for `CC(C)(C)c1nc(CN2CCC3(CC2)C(=O)Nc2ccccc23)no1`, the Potency result is “inactive”.
`CN(C)C(=O)Oc1ccc2c(=O)c(-c3ccc(Br)cc3)c(C(F)(F)F)oc2c1`: the Potency entry is “inactive”.
As for `Cc1noc(C)c1CC(=O)N1[C@H]2CC[C@@H]1c1cnc(-c3ccccc3)nc1C2`, the Potency result is “inactive”.
Still for that read-out and setting: the value for `COc1cc2c(cc1OC1CCCC1)NC(=O)C21CCN(c2nccs2)CC1` was “inactive”; that for `COC(=O)C1=C(c2ccc3ccccc3c2)C[C@@H]2CC[C@H]1N2C(=O)NCCO` was “inactive”.
Turning to `O=c1c2ccccc2nc(/C=C/c2ccc(F)cc2)n1-c1ccccc1O`, the Potency entry was “inactive”.
Regarding `N#Cc1cccc(NC(=O)NC[C@H]2C[C@@H]3CCN2C[C@@H]3CN2CCN(c3ncccn3)CC2)c1`, the Potency result was “inactive”.
As to `COc1ccc(-c2cc3c(cc2OC)C2(CCN(C(C)=O)CC2)C(=O)N3)cc1OC`, the Potency entry was “inactive”.
On the same count and under the same terms, the value for `CC(=O)NCC1=C(c2ccc3ccccc3c2)C[C@@H]2CC[C@H]1N2Cc1ccco1` was 28.2 µM (active); that for `Cn1nc(-c2cccs2)cc1[C@H]1CN2CC[C@H]1C[C@@H]2CNC(=O)Nc1ccccc1` was “inactive”.
With `Cc1ccc(C(c2c(O)c3ccccc3oc2=O)c2c(O)c3ccccc3oc2=O)cc1`, the Potency was 12.6 µM (active).
Regarding `Cc1nn(Cc2ccccc2Cl)c(Cl)c1C(=O)OC(C(=O)NC(N)=O)C(C)C` (stereo not given), the Potency entry is “inactive”.
For `CCC(=O)c1ccc(OCC(=O)N2CCN(CC(=O)Nc3ccc(C)cc3)CC2)cc1`, the Potency result was “inactive”.
For `Cn1nc(-c2ccc(F)cc2)cc1[C@H]1CN2CC[C@H]1C[C@@H]2CNCc1ccccn1`, the Potency entry was “inactive”.
With `O=C(c1ccc2c(c1)CCO2)N1C[C@@H](c2ccc(F)cc2)[C@@H]2[C@H]1C1CCN2CC1`, the Potency result is “inactive”.
On to `O=c1oc2ccccc2c(O)c1C(c1ccccc1O)c1c(O)c2ccccc2oc1=O`, for which the Potency entry is “inactive”.
As to `CCC(CC)c1cc([C@H]2CN3CC[C@H]2C[C@@H]3CNS(=O)(=O)Cc2ccccc2)nc(-c2ccncc2)n1`, the Potency entry is “inactive”.
`O=C1CC2CCN(Cc3cccnc3)CC2CCN1` (stereo not given): the activity change, negative = inhibition is 6.21% [at 12.5 µM] (inactive).
`COc1cccc(N2C(=O)NC(=O)/C(=C\c3ccc([N+](=O)[O-])s3)C2=O)c1`: the Potency is 44.7 µM (active).
Take `ClCc1cccnc1`: the Potency is 11.2 µM (active).
Take `Cc1cc(C)cc(CN2CCC3(CCNCC3)C2)c1`: the Potency result is “inactive”.
As to `O=c1c2ccccc2nc(/C=C/c2ccco2)n1-c1ccccc1O`, the Potency is 35.5 µM (active).
In the case of `Cc1ncc2c(n1)C[C@@H]1CC[C@H]2N1S(=O)(=O)c1ccc(F)cc1`, the Potency result was “inactive”.
As for `O=C1NC(=O)N(c2ccccc2)C(=O)/C1=C/c1ccc([N+](=O)[O-])s1`, the Potency was 39.8 µM (active).
For `COc1cccc(Nc2cc3c(cn2)CN(C)CCN3C)c1`, the Potency result was “inactive”.
For `C#C[C@H]1CN2CC[C@H]1C[C@@H]2COC(=O)Nc1cc(OC)cc(OC)c1`, the Potency is 50.1 µM (active).
`COC(=O)c1ccc(NC(=O)N2[C@H]3CC[C@@H]2c2cnc(-c4ccc(F)cc4)nc2C3)cc1`: the Potency entry was “inactive”.
Turning to `Cc1nc(-c2ccc(N(C)C)cc2)cc([C@H]2CN3CC[C@H]2C[C@@H]3CNC(=O)C2CCC2)n1`, the Potency entry is “inactive”.
As to `C#C[C@H]1CN2CC[C@H]1C[C@@H]2CNC(=O)C1CC1`, the Potency entry is “inactive”.
For the compound `Cc1ncoc1C(=O)NCC1=C(c2cccc3ccccc23)C[C@@H]2CC[C@H]1N2Cc1ccco1`, the Potency result is “inactive”.
As to `COc1ccc(/C=C\[N+](=O)[O-])c(OC)c1`, the Potency entry is “inactive”.
As to `Cc1cc(C)c2[nH]c(C(=O)N3CCC(C#N)(c4ccccc4)CC3)c(C)c2c1`, the Potency entry was “inactive”.
Regarding `CN(Cc1ccccc1)C[C@H]1CN2CC[C@H]1C[C@@H]2CNC(=O)Nc1ccsc1`, the Potency result is “inactive”.
On to `C=CCN(C)C[C@H]1CN2CC[C@H]1C[C@@H]2CNC(=O)Nc1cccc(SC)c1`, for which the Potency result was “inactive”.
On to `COC(=O)[C@@H]1[C@@H](CO)[C@@H]2Cn3c(ccc(Br)c3=O)[C@H]1N2C(=O)c1cnccn1`, for which the Potency result is “inactive”.
Consider `Cc1ccc(-n2c(/C=C/c3cccc(C(F)(F)F)c3)nc3ccccc3c2=O)cc1`, for which the Potency entry is “inactive”.
As to `COc1ccc(-c2cc([C@H]3CN4CC[C@H]3C[C@@H]4COC(=O)NC(C)C)nc(C)n2)cc1`, the Potency result was “inactive”.
As to `CC1CNCCN1c1ccc(Cl)cc1` (stereo not given), the Potency result was “inactive”.
`O=C(NCc1ccccc1)[C@H]1CN2CCC1C[C@@H]2Cn1cc(-c2ccc(F)cc2)nn1` (stereo not given in full): the Potency result was “inactive”.
`COc1cc2c(cc1OCc1ccccc1)NC(=O)C21CCN(CCC(C)C)CC1`: the Potency result was “inactive”.
Take `C=C(C)C1(CCCC)C(=O)NC(=S)NC1=O`: the Potency is 44.7 µM (active).
As to `COc1ccccc1-c1cc([C@H]2CN3CC[C@H]2C[C@@H]3CNCc2cccc(C#N)c2)n(C)n1`, the Potency result was “inactive”.
The same measure, in the same setting: next, `COc1ccc(CC(=O)N2C[C@@H]3CC[C@H](C2)N(CC2CCC2)C3)c(OC)c1`: “inactive”; `O=C(Nc1ccccc1)[C@H]1CN2CCC1C[C@@H]2Cn1cc(CO)nn1` (stereo not given in full): “inactive”.
For `C=CCN1C(=O)NC(=O)/C(=C/c2ccc(OCC(=O)Nc3ccc(C)cc3)cc2)C1=O`, the Potency is 39.8 µM (active).
`COc1ccccc1-c1ccc(N2CC3CC(C2)c2cccc(=O)n2C3)nn1` (stereo not given): the Potency entry was “inactive”.
`Cc1noc(C(C)N2CCN(C(=O)Cc3ccccc3)CC2)n1` (stereo not given): the Potency entry is “inactive”.
On the same count and under the same terms, the value for `c1cncc(CNC2=NCCC2)c1` was “inactive”; that for `COc1cc2c(cc1Oc1cccc(N(C)C)c1)NC(=O)C21CCN(CCC(C)C)CC1` was “inactive”.
For the compound `CC(CNc1ccc([N+](=O)[O-])c2cnccc12)c1ccccc1` (stereo not given), the Potency result was “inactive”.
In the case of `Cc1nc(C)c(C(=O)N2[C@H]3CC[C@@H]2c2cnc(-c4ccccc4)nc2C3)s1`, the Potency result is “inactive”.

For the origin of these results see PubChem BioAssay AID1671190 (National Center for Advancing Translational Sciences (NCATS), 2021).
